Measured values: PubChem BioAssay (Tox21)
Inconclusive results are not listed. Values without a mark were called inactive. Calls of active or inactive are those of the source. Calls follow the shape of the full dose curve.

Biological target: 5-hydroxytryptamine receptor 2A (Homo sapiens) (UniProt P28223)
Assay: 5-hydroxytryptamine receptor 2A (HTR2A) small molecule agonists, cell-based qHTS assay (AID 1963587); also: nearly all actives have a fitted effect of over 30% in size
Conditions: HTR2A-CHO cells, calcium flux fluorescence, agonist mode; series mostly up to 76.8 µM; activation: at the top concentration
Source text: National Center for Advancing Translational Sciences [NCATS]
Division of Preclinical Innovation [DPI]
U.S. Environmental Protection Agency [EPA]
National Institutes of Environmental Health Sciences [NIEHS]
National Toxicology Program [NTP]
U.S. Food and Drug Administration [FDA]
The HTR2A receptor is a subtype of the 5-HT2 receptor that belongs to the serotonin receptor family and is a G protein-coupled receptor (GPCR). The HTR2A-CHO cell line stably expressing human 5-hydroxytryptamine receptor 2A (HTR2A) can be used for screening agonists of interactions between 5-HT2 and its ligands. The HTR2A-CHO calcium flux assay is a homogeneous fluorescence-based assay for detecting the intracellular calcium level using FDSS kinetic plate reader system.
HTR2A-CHO cells were dispensed at 2000 cells/3uL/well in 1536-well black-clear bottom plates using a Multidrop Dispenser. After the assay plates were incubated at a 37 C/5% CO2 incubator for 18 h, 3 uL of Dye Loading Buffer was transferred to the assay plate by a Flying Reagent Dispenser. The assay plates were incubated at 37 C for 1h. For agonist mode, 23 nL of compounds dissolved in DMSO, positive controls or DMSO only was transferred to the assay plate by a pin tool. The fluorescence intensity in the plates was measured using FDSS 7000EX kinetic plate reader for 2 min at 1 sec intervals.
% is scaled to controls: 0 for no effect and ±100 for the full control effect; potency is read from the fitted curve at half-maximal effect.

Sequence of 5-hydroxytryptamine receptor 2A (Homo sapiens) (P28223 whole entry, looked up): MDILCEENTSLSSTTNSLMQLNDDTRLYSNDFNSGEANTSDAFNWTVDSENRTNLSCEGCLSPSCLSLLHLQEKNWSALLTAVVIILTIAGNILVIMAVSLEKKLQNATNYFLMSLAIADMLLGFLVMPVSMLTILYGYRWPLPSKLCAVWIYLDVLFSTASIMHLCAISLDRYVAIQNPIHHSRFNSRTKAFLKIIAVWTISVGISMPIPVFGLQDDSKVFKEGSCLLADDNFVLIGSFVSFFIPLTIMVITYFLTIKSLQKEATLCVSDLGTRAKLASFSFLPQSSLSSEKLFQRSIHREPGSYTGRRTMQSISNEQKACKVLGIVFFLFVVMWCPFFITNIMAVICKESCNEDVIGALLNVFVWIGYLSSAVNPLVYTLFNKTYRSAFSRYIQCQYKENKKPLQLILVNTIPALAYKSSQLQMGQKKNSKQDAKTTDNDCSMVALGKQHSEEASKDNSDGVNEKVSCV

In order of falling “activation” value:
1. BrCC(Br)(Br)Br  17.2%
2. COc1cccc2c1cc([N+](=O)[O-])c1c(C(=O)O)cc3c(c12)OCO3  15.7%
3. COC(=O)C(C)N(C(=O)Cc1ccccc1)c1c(C)cccc1C (stereo not given)  14.5%
4. BrCC1CO1 (stereo not given)  13.3%
5. O=c1ssc(Cl)c1Cl  9.61%
6. C[C@H]1[C@H](c2ccc(Cl)cc2)SC(=O)N1C(=O)NC1CCCCC1  8.7%
7. COCCOCCO  7.19%
8. O=[N+]([O-])c1cc(Cl)c(Cl)cc1Cl  3.12%
9. CC(C)C(=O)Cl  3.09%
10. CC(=O)CN(CC(C)=O)N=O  2.81%
11. Brc1cccc(-c2ccccc2)c1  0.59%
12. CCOP(=S)(OCC)Oc1ccc(Cl)cc1Cl  0.14%
13. CC(C)C(Nc1ccc(C(F)(F)F)cc1Cl)C(=O)OC(C#N)c1cccc(Oc2ccccc2)c1 (stereo not given)  0.0867%
14. Clc1ccc(Oc2ccccc2)cc1  0.0793%
15. Cc1ccn2nc(S(=O)(=O)Nc3c(F)cccc3F)nc2n1  -0.0011%
16. CCCSC(=O)N(CCC)CCC  -0.0902%
17. CCCCOC(=O)[C@@H](C)Oc1ccc(Oc2ccc(C#N)cc2F)cc1  -0.17%
18. CCOP(=S)(OCC)SC(CCl)N1C(=O)c2ccccc2C1=O (stereo not given)  -0.179%
19. c1ccc2c(c1)CCNC2  -0.19%
20. O=C(Cc1ccccc1)OCCc1ccccc1  -0.235%
21. c1cc[c]([Sb]([c]2ccccc2)[c]2ccccc2)cc1  -0.449%
22. CCC(C)(C)c1cc(-n2nc3ccccc3n2)c(O)c(C(C)(C)CC)c1  -0.567%
23. COC(=O)c1ccccc1S(=O)(=O)NC(=O)N(C)c1nc(C)nc(OC)n1  -1.09%
24. CCOC(=O)CC(=O)CCl  -1.64%
25. CSc1nc(N=[N+]=[N-])nc(NC(C)C)n1  -1.77%
26. COP(=O)(OC)O/C(=C/Cl)c1cc(Cl)c(Cl)cc1Cl  -1.96%
27. COC(=O)/C=C(\C)OP(=O)(OC)OC  -2.66%
28. ClCCCCBr  -3.22%
29. COc1cc(OC)c(OC)cc1C=O  -3.7%
30. N#Cc1c2ccccc2cc2ccccc12  -7.28%
31. CCOP(=S)(OCC)Oc1ncn(-c2ccccc2)n1  -7.89%
32. O=C(c1ccccc1)C(Cl)Cl  -9.19%

With `CC1(C)CCC(Cc2ccc(Cl)cc2)C1(O)Cn1cncn1` (stereo not given) the Potency was 49 µM (active).
For `CCN(CC)CCOC(=O)C(O)(c1ccccc1)c1ccccc1`, the Potency was 1.34 µM (active).
With `Oc1c(Cl)cc(Cl)cc1Cl` the Potency was “inactive”.

In order of falling “activation” value:
1. CSCC[C@H](NC(=O)[C@H](Cc1c[nH]c2ccccc12)NC(=O)CCNC(=O)OC(C)(C)C)C(=O)N[C@@H](CC(=O)O)C(=O)N[C@@H](Cc1ccccc1)C(N)=O  2.52% [at 35.6 µM]
2. CN[C@@H](C)[C@H](O)c1ccccc1  2.34% [at 35.6 µM]
3. Nc1ccc(Cl)cc1C(=O)c1ccccc1F  0.736% [at 35.6 µM]
4. CCC1(CC)C(=O)NC(=O)NC1=O  -1.38% [at 35.6 µM]
5. CN1C(=S)CN=C(c2ccccc2)c2cc(Cl)ccc21  -9.37% [at 35.6 µM]
